# According to the supplement of paper PMC6555819:
# Tested on: PPARg DBDmut IVT, anti-PPARg (DBD mutation: PPARg1 K132A/R137A, NR concentration 270 nM)
# Assay: PBM binding z-score (relative to random genomic background probes); higher = stronger binding; sequences stand for … in GC…GCGATTGACAGCGTAGAATGAAGG
# How it was run: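 Ligand-free nuclear receptor dimers were applied to custom Agilent 4×180K protein-binding microarrays whose double-stranded probes carried direct-repeat seeds, single-nucleotide variants, half-site ablations and random human genomic background sequences in 34-nt variable regions. Incubation lasted 1 h. Binding z-scores were computed against the random background probes from regression-normalized fluorescence.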
row,Sequence,PBM binding z-score
1,ATCTCTAGGTAAGACACAGTTCAGTGAAGAACGC,1.33
2,CCGACTGGGGCAAGGTTACGATAACGCACAGCCA,-0.572
3,AATACAGGGTCACTAGTCCAGAGTAGGTACGAAT,0.987
4,ACTTACTGGTCAACGAGGTTATAGCACGCGTATA,1.91
5,TAGCCTAGGTCATTCAGCGGCCAGTATAGAAAGC,-0.00854
6,CCTACTGGGCCATCAGGTCATTCATATCAACGTT,0.12
7,CCTACTGGCCCATTCAGAGGTCATTGATCATATG,-0.298
8,GCTTGTAGTTCAAGGTTAAGAAAGACTAAGCTAA,0.576
9,TCTAGTTGGTCACTGAGGTCACACACGACGGGTA,2.11
10,ACTGACGGGTCAACGAGGTTATAGCACGCGTATA,0.241
11,ATCTCTAGGTAAGACGCAGTTCAGTGAAGAACGC,0.85
12,GGAATGAGGGCAAAGTTGATAGCATCTGTCGACG,0.0505
13,CGTCCAAGGTCAAGGTCAGTAAAAGAGACTCGAA,0.71
14,TCTATTAGTTGATTAGGGCTACCGAAACAGCGGA,0.888
15,TCTAGTTGGTCAAAGATCACACACTCGAAATGCG,1.22
16,AGTCAGAGTTCAGGACGAGGTAACGTAAAGCACG,-0.341
17,CGAACTAGGTCACGGACAGTGAATCTCCGCACGC,6.07
18,TCATATAGGTAAAAGCTAGGTGAAAGTCCGATCT,1.08
19,TCGAGTAGGTAACCAATGGGGCATTCAGCTTTCT,-0.752
20,TCGAGTAGGTTAGCAATGGGGCATTCAGCTTTCT,-1.37

row,Sequence,PBM binding z-score
1,ATGTCTAGGTAACCAAGTTCAGTGAATGCCGAAC,-0.029
2,TCTATTAGTTGAAGGGCAAGCGACGAGTCCGTTT,0.671
3,TCTGCGAGGTCAGTTGGTCAGCTAACGAGCTGCC,0.235
4,AGAATGAGGTTACCAAAGATCCGGGAAACGCTTG,0.35
5,GCTAGCAGGCCATTTGGGTCACTCCATGACGGGC,-0.961
6,CTCGAAAGGTCGGTTGAGGTGAGGATACGGATAA,-0.445
7,CCTATTAGTTGACCATAATGGCAACCGAAGCTCG,1.21
8,CCTACTGGACCACGAAAGGTCATTGATTCAGTGA,0.507
9,CTTCAAAGTTCAAGGTAACGTAACAGAAAGCAGC,1
10,TCGAGTAGGTTACCAATCGGGCATTCAGCTTTCT,-0.723
11,AGAACGAGGGCAATGAGATGATAGCACGGGTGGC,0.417
12,CCGAGTAGGTTTTGGGGCATTCAGGCAACGGTGA,-0.0504
13,CCTATTAGTTGACCATAAGTGCAACCGAAGCTCG,0.839
14,TCATATAGGTAAATGCTAGGTGAAAGTTCGATCT,1.1
15,CGTCCAAGGTCAGAGCGGTCAGTGAATGCCGAGT,0.202
16,TAGCCTAGGTCCTGGGCCAGTATACCACGCGAAC,-1.32
17,GGAACGACGGCAAAGTTGATAGCATCTGTCGACG,-1.18
18,GTACCAAGGTGAGTAGGTCGTTGATGAGTAGGCG,-1.14
19,CGAACTAGGTCCAGGACAGTGAATCTCCGCACGC,-1.24
